RORg inh: blocks mouse ROR gamma transcriptional activity; Potency, µM (highest dose often 53.6 µM), inactives show at the highest dose activity change, negative = inhibition, hits mostly inhibitors; 5.4% of 310,000 active; Drosophila S2 Gal4-RORgamma UAS-luciferase reporter, 20 h; AID 2551; note: nearly all actives have a fitted effect of over 60% in size
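Stable Schneider cell line, Gal4 DNA-binding domain fused to ROR gamma, UAS-luciferase. Cmpd 1 hr RT → CuSO4 700 uM final → 20 hr RT → luciferase reagent 10 min → luminescence.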
PLK1 PBD block: blocks phosphopeptide binding to human PLK1 polo-box domain | P53350 | Plk1 PBD binding of FITC phosphopeptide, fluorescence polarization | Potency, µM, inactives show max response, negative = inhibition, actives largely listed as inhibitors | 2.8% of 360,000 active | AID 720504; note: series mostly up to about 57 µM; nearly all actives have a fitted effect of over 65% in size
Target sequence (P53350 whole entry, looked up, the tested form may be a part): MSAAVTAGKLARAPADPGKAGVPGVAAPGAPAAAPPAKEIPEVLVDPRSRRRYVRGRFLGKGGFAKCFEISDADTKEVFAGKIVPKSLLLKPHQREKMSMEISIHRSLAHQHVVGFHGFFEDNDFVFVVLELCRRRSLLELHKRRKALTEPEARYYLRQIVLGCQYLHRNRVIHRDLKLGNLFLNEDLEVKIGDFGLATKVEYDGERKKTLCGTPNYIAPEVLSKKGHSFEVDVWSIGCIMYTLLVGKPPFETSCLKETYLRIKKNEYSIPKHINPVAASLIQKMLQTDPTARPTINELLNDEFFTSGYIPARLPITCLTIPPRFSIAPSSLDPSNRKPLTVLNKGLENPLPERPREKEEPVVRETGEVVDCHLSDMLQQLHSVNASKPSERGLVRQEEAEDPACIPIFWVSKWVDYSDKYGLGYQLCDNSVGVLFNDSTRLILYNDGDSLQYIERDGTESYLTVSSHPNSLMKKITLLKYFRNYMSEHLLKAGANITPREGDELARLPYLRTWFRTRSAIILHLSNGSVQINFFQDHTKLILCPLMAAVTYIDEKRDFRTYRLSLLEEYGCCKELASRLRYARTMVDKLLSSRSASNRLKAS
ALDH1A1 inh: inhibitors of human aldehyde dehydrogenase 1A1; P00352; Purified ALDH1A1, NADH fluorescence, propionaldehyde substrate; Potency, µM (top dose mostly 75.3 µM), for the others: at the highest dose activity, negative = inhibition, most hits filed as inhibitors; 7.3% of 220,000 active; AID 1030; active = well fitted inhibition curve with a large enough effect, not every such curve was filed as active; inconclusive = small, poorly fitted or top-dose-only effect, or another doubt; inactive = no such curve, though single readings can be large or run the other way;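 note: plate controls were no enzyme wells and a reference inhibitor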
VP16 counter: inhibits Gal4-VP16 luciferase reporter, ROR gamma counter-screen; Drosophila S2 Gal4-VP16 UAS-luciferase, luminescence, 20 h; Potency, µM (series often up to 53.6 µM), for the others: at the highest dose activity, negative = inhibition, hits mostly inhibitors; 3.5% of 310,000 active; AID 2546;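 note: Gal4-VP16 expression switched on by copper sulfate through the metallothionein promoter; nearly all actives have a fitted effect of over 50% in size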
Sfp inh: inhibitors of Bacillus subtilis Sfp phosphopantetheinyl transferase; Q9F4F7; Biochemical Sfp PPTase activity, qHTS; Potency, µM, for inactives: largest response in the series, negative = inhibition, most hits filed as inhibitors; 3.5% of 310,000 active;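 note: the enzyme is Sfp with the accession as filed and its product quenches rhodamine fluorescence; 0% = enzyme reaction without inhibitor and -100% = no enzyme wells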
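Step 1, compound plus 15 nM Sfp-PPTase, 15 min, room temperature. Step 2, add rhodamine-CoA (5 uM) and BHQ-2-YbbR (12.5 uM). Step 3, read 525/598 nm fluorescence at 0 and 30 min.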
An asterisk follows results filed as active; ? = inconclusive; . = not tested or not shown; ! = repeats disagree; [ ] = remark or other dose. A selection: hits, their analogues and other compounds. The true share with any hit is near 12%. Unless noted, calls come from the whole dose curve; as a rule, active = well fitted curve in the direction sought with a large enough effect; inconclusive = small, poorly fitted or top-dose-only effect, or another doubt; inactive = no such curve, though single readings can be large; an effect the other way counts as inactive or inconclusive. Unless noted, % is set by controls: 0 for no effect and ±100 for the full control effect; potency is the fitted concentration of half-maximal effect.

SMILES	RORg inh	PLK1 PBD block	ALDH1A1 inh	VP16 counter	Sfp inh
COc1ccc2c(c1)n([O-])c1c([n+]2=O)CCC1	4.1%	-17.5%	.	5.3%	-11.8%
CC(NS(=O)(=O)c1cc(C(F)(F)F)ccc1Cl)C(=O)N(C)C1CCN(C)CC1 (centres undefined)	.	0.0%	.	.	.
C/C(=N\NC(=O)CSc1nc2ccccc2o1)c1cccc(O)c1	17.9%	-8.8%	.	-4.7%	-11.0%
CCCCN1CC(N2CCN(CCN(C)C)CC2)CS1(=O)=O (centres undefined)	.	-2.4%	.	.	.
CC(C(=O)Nc1ccccc1-c1ccccc1)N1CCN(C(=O)c2ccccc2)CC1 (centres undefined)	?	-3.7%	12.6µM*	12.2%	5.1%
COC(=O)[C@@]1(Cc2ccc(OC)cc2)[C@H]2c3cc(C(=O)N(C)C)n(Cc4ccc(OC)c(OC)c4)c3C[C@H]2CN1C(=O)c1ccccc1	31.0%	.	-4.8%	-4.8%	-19.3%
N=C1/C(=C\c2coc3ccccc3c2=O)C(=O)N=C2SC(c3ccncc3)=NN12	24.9%	23.4%	.	4.0%	-18.6%
Cc1cccc(NC(=S)N2CCOCC2)c1C	?	-0.8%	-2.1%	?	70.8µM*
C/C(=N\NC(=O)c1ccc(Cl)c(Cl)c1)c1ccccn1	0.0891µM*	-15.8%	.	0.0028µM*	17.6%
Nc1ccccc1Nc1ccccc1	12.6µM*	-9.0%	?	-12.2%	-26.5%
CCc1ccc(/C=N/Nc2nn[nH]n2)cc1	8.3%	-7.7%	5.8%	-4.1%	5.4%
Nc1ccc(/C=C/C(=O)c2ccco2)cc1	?	23.9%	-0.7%	?	-16.3%
CCOCN(C(=O)Cn1c(COC)nc2ccccc21)c1c(C)cccc1CC	?	-2.3%	5.4%	14.8%	-3.1%
Cn1cccc1CC(=O)NNC(=S)Nc1ccc(Cl)cc1	11.2µM*	-29.8%	?	?	7.2%
CC1(C)CC(NS(=O)(=O)OCC(Cl)(Cl)Cl)c2cc(C#N)ccc2O1 (centres undefined)	43.1%	23.8µM*	.	-3.9%	22.2%
CCN(CC)c1ccc(C=NCCc2ccc(S(N)(=O)=O)cc2)cc1	-12.1%	-8.2%	0.126µM*	-16.3%	9.4%
O=C(Nc1ccc([N+](=O)[O-])cc1)N1CCCCCC1	-0.3%	-0.6%	.	-7.1%	6.6%
Nc1nc(SCC(=O)N2CCCC2)[nH]c(=O)c1-c1ccccc1	-2.2%	6.7µM*	-6.1%	-1.9%	0.9%
O=C(Nc1ccccc1)c1cc(-c2ccccc2Cl)no1	-35.1%	3.77µM*	6.7%	-11.8%	-12.7%
COc1ccc(CN(CCC(c2ccccc2)c2ccco2)C(=O)c2ccco2)cc1 (centres undefined)	25.9%	-8.1%	7.94µM*	3.7%	?
O=C(O)C(Cc1ccccc1)Cc1ccccc1	.	.	9.9%[13.5 µM]	.	.
C=CCC(NCc1ccccc1)c1ccc(Cl)cc1 (centres undefined)	-12.4%	-1.8%	13.9%	?	0.8%
CN(C)c1ccc(C(c2nnnn2C(C)(C)C)N2CCN(C(=O)c3ccco3)CC2)cc1 (centres undefined)	?	-1.8%	?	1.2%	-24.0%
O=c1[nH]c(N2CCCCC2)nc2ncn(Cc3ccccc3)c12	36.5%	26.7µM*	.	-1.9%	14.6%
Cc1cccc(-n2nc3c(c2NC(=O)CCCl)CSC3)c1	5.8%	-19.1%	.	6.3%	44.7µM*
SMILES	RORg inh	PLK1 PBD block	ALDH1A1 inh	VP16 counter	Sfp inh
CC1=CC(=C(C#N)c2nc3ccccc3s2)C=C(C)N1c1ccc(F)cc1	?	21.2µM*	-7.0%	-4.5%	7.0%
COC(=O)c1nn(-c2ccc(OC)cc2)c(=O)c2c(N)sc(C)c12	-1.1%	23.8µM*	7.94µM*	-5.7%	35.5µM*
O=C(NCc1ccccc1)c1ccc(/C=N/O)nc1	5.01µM*	-1.5%	-10.6%	2.3%	-19.3%
Cc1sc(NC(=O)/C=C/c2ccco2)c(C(=O)OC(C)C)c1C	?	-2.5%	?	15.8µM*	31.6µM*
C/C(=N/NC(=O)c1ccncc1)c1ccc(NC(=O)c2ccccc2)cc1	-21.4%	-18.6%	.	7.3%	-4.7%
COc1ccc(CC(=O)NNC(=S)Nc2ccc(Br)cc2)cc1	?	1.2%	17.8µM*	-26.6%	10.5%
CCn1c(Cc2ccc(OC)cc2)nc2ccccc21	11.2µM*	-15.7%	.	35.5µM*	0.7%
COc1cc(-c2nnc3n(CCc4ccccc4)c(=O)c4ccccc4n23)cc(OC)c1OC	-4.3%	-0.1%	0.224µM*	-15.6%	-9.5%
C/C=C1\CC2C=CC1C2 (centres undefined)	-6.7%	.	-13.1%	-7.7%	.
COC(=O)CCC(NC(=O)c1cc(-c2ccc3c(c2)OCCO3)oc1C)C(=O)OC (centres undefined)	25.2%	-29.7%	20µM*	18.5%	35.5µM*
CS(=O)(=O)N1CCN(c2ccc([N+](=O)[O-])c(NCc3cccnc3)c2)CC1	17.8%	-10.0%	-7.9%	-1.6%	-8.7%
Cc1cccc(C(=O)Nc2nnc(-c3cccnc3)o2)c1	0.708µM*	-4.1%	-5.7%	1.26µM*	22.0%
NCCC[C@@H](CC(=O)N[C@@H]1CCNC[C@H]1C(=O)N[C@H](CC(=O)N[C@@H](CCC(=O)O)CC(=O)O)Cc1ccccc1)NC(=O)C[C@H](Cc1ccccc1)NC(=O)[C@@H]1CNCC[C@H]1N	11.5%	.	5.3%	-9.9%	-15.5%
COc1ccc(C(NC(=O)C2CCN(CCOc3ccc(Cl)cc3Cl)CC2)c2cccs2)cc1 (centres undefined)	.	-0.6%	.	.	.
CN(C)CCCNC(=O)c1ccc(/C=N/O)nc1	-25.8%	-12.2%	4.0%	17.3%	8.8%
COC(=O)c1cc(NC(=S)N2CCN(c3ccccn3)CC2)cc(C(=O)OC)c1	3.8%	-2.0%	-8.6%	-0.3%	18.7%
CC1CCCC(NC(=S)Nc2cccc(S(=O)(=O)N(C)C)c2)C1C (centres undefined)	12.6µM*	-12.6%	?	?	5.4%
CCCNC(=O)CCn1c(-c2ccc(C)cc2)cc(C(=O)OCC)c1C	-3.6%	-5.7%	0.0%	-0.2%	10.2%
c1ccc2c(CN3CCOCC3)c3ccccc3c(CN3CCOCC3)c2c1	2.7%	-9.9%	-12.2%	-1.4%	-12.6%
CC(C)S(=O)(=O)N1CCCC(c2cc(C(=O)NCc3ccccc3)no2)C1 (centres undefined)	.	-7.7%	.	.	.
Cc1ccccc1C(=O)Nc1ccc2c(c1)OCCO2	8.91µM*	-13.4%	.	?	-0.7%
Cc1[nH]c2ccccc2c1-c1cc(-c2cc(-c3c(C)[nH]c4ccccc34)on2)no1	.	.	2.5%[13.5 µM]	.	.
O=C(NC(=S)Nc1cccc(NC(=S)NC(=O)c2ccco2)n1)c1ccco1	0.0891µM*	-20.4%	?	0.794µM*	?
Cc1cccc(NC(=O)COc2cccc3c2CCN(C)C3=O)c1C	?	-1.7%	?	?	0.0%
COc1cc(C#CC#CCN2CCCCC2)ccc1O	15.2%[10 µM]	-8.7%	1.58µM*	?	-28.1%
COC(=O)C(C(=O)OC)C1O[C@@]23COCCC2(C)C3c2ccccc21 (some centres undefined)	22.2%[10 µM]	.	-4.6%[13.5 µM]	-2.7%[10 µM]	7.1%

High-throughput results as filed in PubChem.
